Laboratory results published in paper PMC5540273 (PLoS ONE, 2017).

Legend:
Details in all cases: concentration: 1 μM, replicates: in singlicate; n = 1
[1] = tested on: BRSK1
[2] = tested on: BRSK2
[3] = tested on: BTK
[4] = tested on: BUB1
[5] = tested on: CAMK1B
[6] = tested on: CAMK1D
[7] = tested on: CAMK1G
[8] = tested on: CAMK1
[9] = tested on: CAMK2A
[10] = tested on: CAMK2B
[11] = tested on: CAMK2D
[12] = tested on: CAMK2G
[13] = tested on: CAMK4
[14] = tested on: CAMKK1
[15] = tested on: CAMKK2
[16] = tested on: CASK
[17] = tested on: T1, CDC2L1
T1 construct: gene CDK11B

[18] = tested on: CDC2L2
[19] = tested on: T2, CDC2L5
T2 construct: gene CDK13

[20] = tested on: T3, CDK11
T3 construct: gene CDK19
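Note: KINOMEscan kinase panel screen.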

| Structure (SMILES) | %Inh [1] | %Inh [2] | %Inh [3] | %Inh [4] | %Inh [5] | %Inh [6] | %Inh [7] | %Inh [8] | %Inh [9] | %Inh [10] | %Inh [11] | %Inh [12] | %Inh [13] | %Inh [14] | %Inh [15] | %Inh [16] | %Inh [17] | %Inh [18] | %Inh [19] | %Inh [20] |
| --- | --- | --- | --- | --- | --- | --- | --- | --- | --- | --- | --- | --- | --- | --- | --- | --- | --- | --- | --- | --- |
| Cl.O=S(=O)(c1cccc(F)c1)c1ccc(Nc2ncnc3cc(Br)sc23)cc1Cl [GSK306886] | 0% | 0% | 0% | 0% | 38% | 10% | 0% | 2% | 0% | 0% | 9% | 0% | 0% | 0% | 20% | 47% | 3% | 20% | 0% | 0% |
| Clc1cc(Nc2ncnc3cc[nH]c23)ccc1OCc1ccccn1 | 0% | 1% | 0% | 0% | 4% | 33% | 27% | 35% | 0% | 0% | 19% | 0% | 0% | 0% | 0% | 0% | 12% | 15% | 0% | 29% |
| CC(=O)Nc1n[nH]c2ncc(-c3ccccc3)cc12 [SB-548492] | 21% | 0% | 0% | 0% | 0% | 18% | 0% | 35% | 4% | 0% | 0% | 17% | 0% | 0% | 4% | 0% | 0% | 14% | 21% | 0% |
| Cl.c1ccc(Cn2ncc3cc(Nc4ncnc5ccccc45)ccc32)cc1 [GW273749] | 0% | 0% | 0% | 0% | 13% | 17% | 23% | 28% | 2% | 0% | 31% | 25% | 0% | 3% | 32% | 5% | 0% | 19% | 0% | 4% |
| Fc1cccc(COc2ccc(Nc3ncnc4sc(-c5ccc[nH]5)cc34)cc2Cl)c1 [GW707818] | 1% | 16% | 5% | 25% | 9% | 22% | 0% | 25% | 0% | 0% | 7% | 0% | 5% | 0% | 16% | 15% | 20% | 15% | 0% | 5% |
| COc1ccc(NC(=O)Nc2ccc(C)c(-c3ccc(C(=O)Nc4ccncc4)cc3)c2)cc1 [GSK1398475] | 0% | 0% | 0% | 28% | 1% | 3% | 0% | 4% | 0% | 0% | 0% | 22% | 0% | 3% | 20% | 0% | 0% | 34% | 0% | 4% |
| O=C(NCCCN1CCCC1=O)c1cnc(NCc2cc(Cl)ccc2Cl)nc1NC1CCNCC1 | 6% | 0% | 0% | 0% | 21% | 6% | 0% | 0% | 0% | 0% | 0% | 0% | 0% | 4% | 1% | 78% | 0% | 0% | 0% | 4% |
| O=C(Nc1n[nH]c2nc(-c3ccco3)c(Br)cc12)c1ccc(CN2CCCC2)cc1.O=C(O)[C@H](O)[C@@H](O)C(=O)O [SB-742352] | 51% | 24% | 0% | 0% | 0% | 8% | 0% | 0% | 2% | 0% | 0% | 0% | 0% | 0% | 0% | 0% | 0% | 0% | 0% | 0% |
| COc1ccc(Nc2nccc(N3CCC(NC(=O)Nc4ccc5c(c4)OCO5)C3)n2)cc1 (stereo not shown) [GSK1379745] | 0% | 2% | 32% | 33% | 0% | 8% | 4% | 8% | 0% | 1% | 7% | 20% | 0% | 29% | 9% | 5% | 0% | 0% | 0% | 46% |
| C[C@@H]1CCN(C(=O)CO)C[C@@H]1N(C)c1ncnc2[nH]ccc12 | 13% | 0% | 0% | 0% | 29% | 0% | 0% | 0% | 0% | 0% | 0% | 13% | 20% | 4% | 11% | 0% | 0% | 0% | 0% | 6% |
| COc1ccc(NC(=O)c2ccc(-c3cc(-c4nnc(C)o4)ccc3C)cc2)cc1 [GW595885] | 0% | 0% | 0% | 40% | 4% | 8% | 0% | 4% | 0% | 0% | 0% | 8% | 0% | 0% | 0% | 21% | 0% | 0% | 0% | 0% |
